Data: the supplement of paper PMC6897291

How the values were obtained:
U-2932 [1] = assay: growth inhibition by drug alone (1 - RLU/untreated control) (fraction); higher = stronger inhibition; details: 177Lu-lilotomab satetraxetan 0 ug/ml
Procedure, shortened: (§1)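 RIVA or U-2932 cells were left untreated or pretreated for 18 h with a radiolabelled anti-CD37 antibody conjugate (~600 MBq/mg) at 0.5 µg/ml for RIVA or 1 µg/ml for U-2932. The cells were then washed and seeded at 3,000 cells/well on plates pre-printed with the Selleck Cambridge Cancer Compound library, dosed at 10/100 nM for RIVA and 10/1,000 nM for U-2932. From day 3, RealTime-Glo luminescence was read daily after 1 h at 37°C. Growth inhibition was taken as one minus RLU over the mean of the untreated no-drug wells, of which there were 48 per plate.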

RIVA [2] = assay: as above; details: 177Lu-lilotomab satetraxetan 0 ug/ml
Procedure, shortened: as §1

U-2932 [3] = assay: growth inhibition by drug plus 177Lu-lilotomab satetraxetan (1 - RLU/untreated control) (fraction); higher = stronger inhibition; details: 177Lu-lilotomab satetraxetan 1 ug/ml
Procedure, shortened: as §1

RIVA [4] = assay: as above; details: 177Lu-lilotomab satetraxetan 0.5 ug/ml
Procedure, shortened: as §1

SMILES	growth inhibition by drug alone (U-2932 [1]; 10 nM, time (day): 3)	growth inhibition by drug alone (U-2932 [1]; 10 nM, time (day): 4)	growth inhibition by drug alone (U-2932 [1]; 10 nM, time (day): 5)	growth inhibition by drug alone (U-2932 [1]; 10 nM, time (day): 6)	growth inhibition by drug alone (U-2932 [1]; 1000 nM, time (day): 3)	growth inhibition by drug alone (U-2932 [1]; 1000 nM, time (day): 4)	growth inhibition by drug alone (U-2932 [1]; 1000 nM, time (day): 5)	growth inhibition by drug alone (U-2932 [1]; 1000 nM, time (day): 6)	growth inhibition by drug alone (RIVA [2]; 10 nM, time (day): 3)	growth inhibition by drug alone (RIVA [2]; 10 nM, time (day): 4)	growth inhibition by drug alone (RIVA [2]; 10 nM, time (day): 5)	growth inhibition by drug alone (RIVA [2]; 10 nM, time (day): 6)	growth inhibition by drug alone (RIVA [2]; 100 nM, time (day): 3)	growth inhibition by drug alone (RIVA [2]; 100 nM, time (day): 4)	growth inhibition by drug alone (RIVA [2]; 100 nM, time (day): 5)	growth inhibition by drug alone (RIVA [2]; 100 nM, time (day): 6)	growth inhibition by drug plus 177Lu-lilotomab satetraxetan (U-2932 [3]; 10 nM, time (day): 3)	growth inhibition by drug plus 177Lu-lilotomab satetraxetan (U-2932 [3]; 10 nM, time (day): 4)	growth inhibition by drug plus 177Lu-lilotomab satetraxetan (U-2932 [3]; 10 nM, time (day): 5)	growth inhibition by drug plus 177Lu-lilotomab satetraxetan (U-2932 [3]; 10 nM, time (day): 6)	growth inhibition by drug plus 177Lu-lilotomab satetraxetan (U-2932 [3]; 1000 nM, time (day): 3)	growth inhibition by drug plus 177Lu-lilotomab satetraxetan (U-2932 [3]; 1000 nM, time (day): 4)	growth inhibition by drug plus 177Lu-lilotomab satetraxetan (U-2932 [3]; 1000 nM, time (day): 5)	growth inhibition by drug plus 177Lu-lilotomab satetraxetan (U-2932 [3]; 1000 nM, time (day): 6)	growth inhibition by drug plus 177Lu-lilotomab satetraxetan (RIVA [4]; 10 nM, time (day): 3)	growth inhibition by drug plus 177Lu-lilotomab satetraxetan (RIVA [4]; 10 nM, time (day): 4)	growth inhibition by drug plus 177Lu-lilotomab satetraxetan (RIVA [4]; 10 nM, time (day): 5)	growth inhibition by drug plus 177Lu-lilotomab satetraxetan (RIVA [4]; 10 nM, time (day): 6)	growth inhibition by drug plus 177Lu-lilotomab satetraxetan (RIVA [4]; 100 nM, time (day): 3)	growth inhibition by drug plus 177Lu-lilotomab satetraxetan (RIVA [4]; 100 nM, time (day): 4)	growth inhibition by drug plus 177Lu-lilotomab satetraxetan (RIVA [4]; 100 nM, time (day): 5)	growth inhibition by drug plus 177Lu-lilotomab satetraxetan (RIVA [4]; 100 nM, time (day): 6)
COc1ccc(-c2ccc3c(N4CCOCC4)nc(N4C[C@@H](C)O[C@@H](C)C4)nc3n2)cc1CO	0.119	0.133	0.0721	0.0015	0.602	0.481	0.389	0.407	0.0903	0.0995	0.0433	-0.131	0.104	0.122	0.0472	-0.0784	0.0319	0.069	0.0942	0.161	0.496	0.409	0.361	0.434	–	–	–	–	–	–	–	–
O=C(Nc1ccc(OC(F)(F)F)cc1)c1sccc1NCc1ccnc2ccccc12	0.0561	-0.00441	-0.0537	-0.177	0.00246	-0.0266	-0.0424	-0.000118	-0.0142	-0.0478	-0.122	-0.26	-0.426	-0.341	-0.386	-0.562	-0.0212	0.051	0.0902	0.117	-0.0347	0.0399	0.0489	0.0855	0.534	0.568	0.593	0.603	0.0922	0.306	0.33	0.355
CCn1c(-c2nonc2N)nc2c(C#CC(C)(C)O)ncc(OC[C@H]3CCCNC3)c21	0.0651	0.0169	-0.0977	-0.22	0.654	0.769	0.826	0.861	0.0369	-0.0639	-0.133	-0.326	-0.134	-0.204	-0.217	-0.34	-0.0148	0.000859	-0.00972	0.0167	0.596	0.736	0.792	0.836	0.28	0.464	0.475	0.494	0.315	0.41	0.42	0.413
COCC[n+]1c2c(n(Cc3cnccn3)c1C)C(=O)c1ccccc1C2=O	0.948	0.947	0.963	0.974	0.989	0.989	0.989	0.989	0.984	0.981	0.98	0.981	0.98	0.979	0.98	0.979	0.945	0.95	0.969	0.977	0.988	0.988	0.989	0.991	–	–	–	–	–	–	–	–
CCOc1ccc(Nc2nc(-c3c(C)nc4ccccn34)cs2)cc1	0.225	0.209	0.0949	0.0852	0.961	0.972	0.979	0.982	0.0293	0.0644	-0.0241	-0.237	0.931	0.948	0.951	0.952	0.151	0.185	0.267	0.311	0.968	0.978	0.983	0.987	0.559	0.602	0.61	0.62	0.945	0.965	0.97	0.973
CC[C@]1(O)C[C@@H]2CN(CCc3c([nH]c4ccccc34)[C@@](C(=O)OC)(c3cc4c(cc3OC)N(C)[C@H]3[C@@](O)(C(=O)OC)[C@H](OC(C)=O)[C@]5(CC)C=CCN6CC[C@]43[C@@H]65)C2)C1 [Vinblastine]	0.125	0.0844	0.0429	0.00677	0.942	0.96	0.971	0.978	0.0866	0.101	0.0372	-0.193	0.546	0.442	0.393	0.337	0.0509	0.085	0.136	0.198	0.96	0.973	0.981	0.984	–	–	–	–	–	–	–	–
Fc1cc(-c2cccc3ncc(-c4cnn(C5CCNCC5)c4)nc23)cc(F)c1CN1CCOCC1	0.107	0.069	-0.083	-0.0936	0.0551	0.07	0.0444	-0.14	0.0385	0.00291	-0.0745	-0.286	-0.358	-0.305	-0.287	-0.341	0.0469	0.0958	0.15	0.179	0.041	0.106	0.135	0.237	–	–	–	–	–	–	–	–
CCCC(=O)[O-].[Na+] [Sodium butyrate]	-0.0432	-0.057	-0.0778	-0.0762	-0.0747	-0.0522	-0.0783	-0.149	-0.23	-0.252	-0.304	-0.546	-0.245	-0.343	-0.3	-0.374	-0.0586	-0.0574	-0.0479	-0.015	-0.0238	0.0387	0.0442	0.139	0.36	0.484	0.502	0.51	0.431	0.486	0.506	0.493
COc1ccc2c(c1)CCC1C2CCC2(C)C(NCCCCCCN3C(=O)C=CC3=O)CCC12 (stereo unspecified)	0.079	0.0406	0.0171	-0.0318	-0.0546	0.0273	-0.0312	-0.361	-0.042	-0.062	-0.0736	-0.13	-0.374	-0.291	-0.321	-0.444	0.00613	0.0631	0.103	0.161	-0.0126	0.0436	0.0468	0.107	–	–	–	–	–	–	–	–
O=C(Nc1cccnc1)N1CCC(Cc2cccc(Oc3ccc(C(F)(F)F)cn3)c2)CC1	0.144	0.101	-0.0107	-0.0195	0.779	0.796	0.833	0.872	0.473	0.369	0.37	0.34	-0.00381	0.0224	0.0325	-0.0255	0.152	0.18	0.262	0.319	0.299	0.291	0.395	0.544	–	–	–	–	–	–	–	–
OCCn1cc(-c2ccc3c(c2)CC/C3=N\O)c(-c2ccncc2)n1	-0.0296	-0.0312	-0.153	-0.152	-0.112	-0.139	-0.146	-0.12	-0.166	-0.13	-0.183	-0.335	-0.39	-0.208	-0.171	-0.236	-0.00182	0.0536	0.0736	0.0788	-0.118	-0.0611	-0.0101	0.0758	0.513	0.569	0.578	0.59	0.436	0.551	0.585	0.602
O=c1cc(N2CCOCC2)oc2c(-c3ccccc3)cccc12	0.0578	0.0496	-0.0145	-0.0318	0.0577	0.0696	0.0149	-0.0509	0.12	0.0305	-0.0125	-0.181	0.0387	0.0134	-0.0363	-0.116	0.00353	0.0372	0.0314	0.0726	0.0169	0.0857	0.0428	0.0454	0.442	0.529	0.563	0.58	0.423	0.463	0.473	0.446
COc1cc2c(cc1OC)CN(CCc1ccc(NC(=O)c3cccc4c(=O)c5cccc(OC)c5[nH]c34)cc1)CC2 [Elacridar]	-0.00987	0.00491	0.00725	0.0766	0.114	0.0649	0.000978	-0.0858	-0.196	-0.178	-0.24	-0.531	-0.21	-0.258	-0.283	-0.457	-0.0285	0.00551	0.0106	0.107	0.0477	0.0502	0.0374	-0.0614	–	–	–	–	–	–	–	–
COc1cc2nccc(Oc3ccc(NC(=O)NC4CC4)c(Cl)c3)c2cc1C(N)=O [E7080 (Lenvatinib)]	-0.0768	-0.0782	-0.0262	0.0583	-0.0598	-0.0139	-0.0471	0.0893	-0.272	-0.277	-0.3	-0.325	-0.113	-0.192	-0.168	-0.219	-0.0798	-0.0346	0.0178	0.0795	-0.0775	0.00296	0.0372	0.201	–	–	–	–	–	–	–	–
CC(NC(=O)c1ccccc1/N=C/c1c(O)ccc2ccccc12)c1ccccc1 (stereo unspecified) [Sirtinol]	0.0874	0.0846	0.0103	-0.0559	0.00453	0.0486	-0.0294	-0.196	-0.0251	0.00147	-0.0621	-0.367	-0.00236	-0.00311	-0.00892	-0.099	0.0459	0.0759	0.116	0.164	-0.00947	0.0904	0.0917	0.101	–	–	–	–	–	–	–	–
Cc1c(CCOc2ccc(C(=O)O)cc2)c2cc(Cl)ccc2n1C(c1ccccc1)c1ccccc1	0.00805	-0.00114	-0.0847	-0.0955	-0.0489	-0.0693	-0.125	-0.133	-0.14	-0.201	-0.294	-0.473	-0.448	-0.454	-0.564	-0.758	-0.0474	-0.0119	0.00779	0.0213	0.0043	0.0519	0.061	0.147	0.505	0.573	0.594	0.582	0.296	0.41	0.419	0.435
CNC(=O)c1cc(Oc2ccc(NC(=O)Nc3ccc(Cl)c(C(F)(F)F)c3)c(F)c2)ccn1 [Regorafenib (BAY 73-4506)]	0.146	0.0913	0.0627	-0.0165	0.26	0.284	0.302	0.217	0.0302	0.118	0.0999	0.0537	0.189	0.262	0.302	0.293	0.125	0.179	0.283	0.319	0.269	0.291	0.39	0.48	0.632	0.688	0.717	0.733	0.463	0.581	0.629	0.644
O=c1cc(N2CCOCC2)oc2c(-c3cccc4c3sc3ccccc34)cccc12	–	–	–	–	–	–	–	–	0.21	0.183	0.173	-0.0317	-0.363	-0.241	-0.261	-0.43	0.0719	0.131	0.166	0.2	0.312	0.318	0.34	0.421	0.597	0.621	0.62	0.635	0.447	0.499	0.523	0.529
